Reference: PubChem BioAssay (NCI)
This is part of a sample that, as a whole, favours compounds with a hit. Of some 83,000 tested, about 20% had one in any assay.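 For each line, cells grew in 96-well plates with the test compound present at a single concentration for 48 hours.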 A number with no mark means an inactive call. Active and inactive are the calls of the source. How the source made its calls: active means growth percent below 10; inactive means the rest.

tested on: OVCAR-5 ovarian; test: NCI-60 one-dose screen, 48 h (100 = growth as untreated, 0 = no growth, -100 = all killed); settings: 10 µM

Row | Structure (SMILES) | growth
1 | NS(=O)(=O)Oc1ccc(NC(=O)C2CCCCCC2)cc1 | 98.4%
2 | O=C(CSc1nnc(-c2cccnc2SCc2ccccc2)o1)Nc1nc(Cl)cc(Cl)n1 | 106%
3 | O=C1/C=C/[C@@H](O)[C@@H]2C[C@@H](O)C[C@H]2/C=C/CCC[C@H](CCc2ccc(NC(=S)Nc3ccc4c(c3)C(=O)OC43c4ccc(O)cc4Oc4cc(O)ccc43)cc2)O1 | 17.9%
4 | O=C(CCl)Nc1ccc(Cc2ccc(NC(=O)CCl)cc2)cc1 | 9.56% (active)
5 | Cc1cc(Cl)ccc1Nc1nc(C(F)(F)F)ccc1C(=O)N/N=C/c1c(Cl)cccc1Cl | 24.8%
6 | COc1ccc2c(c1)C(=O)/C(=C/c1ccc([N+](=O)[O-])o1)O2 | -52.2% (active)
7 | S=C(SSC(=S)N(c1ccccc1)c1ccccc1)N(c1ccccc1)c1ccccc1 | 111%
8 | CC(C)=CCC/C(C)=C/CC/C(C)=C/CC/C=C(\C)CC/C=C(\C)CCC(=O)Nc1ccn(C2OC(CO)C(O)C2(F)F)c(=O)n1 (stereo not given) | 74.6%
9 | c1ccc(/C(=N\Nc2ccc3ccccc3n2)c2ccccn2)cc1 | 51.1%
10 | c1ccc(CSc2ncccc2-c2nnc(SCCN3CCOCC3)o2)cc1 | 119%
11 | CN(C)c1ncnc2c1nnn2C1OC(CO)C(O)C1O (stereo not given) | 26.8%
12 | COc1ccccc1/C=N\N/C(N)=N\N=C\c1ccccc1OC | 32.3%
13 | COc1cc(/C=C/c2cc(/C=C/c3ccc(O)c(OC)c3)nc(N)n2)ccc1O | 5.83% (active)
14 | O=C(/C=C/c1cccc(B(O)O)c1)c1cccc(B(O)O)c1 | -12% (active)
15 | CN(C)CCC1(c2ccccc2)CCN(C)C1=O (stereo not given) | 107%
16 | COc1ccc(/C=C/c2nnc(/C=C/c3ccc(OC)c(OC)c3)o2)cc1OC | 41.3%
17 | CN(C)c1ccc(/C=N/NC(=O)c2ccccc2Nc2cccc(C(F)(F)F)c2)cc1 | 88.4%
18 | CN(C)CCOc1ccc(-c2nc3sccn3c2-c2ccnc(S(C)(=O)=O)n2)cc1 | 107%
19 | COc1ccc(CCN2CCC(Nc3nc4ccccc4n3Cc3ccc(F)cc3)CC2)cc1 | 34.5%
20 | O=C(CN(C1CCCCC1)C1CCCCC1)Nc1ccc(S(=O)(=O)c2ccc(NC(=O)CN(C3CCCCC3)C3CCCCC3)cc2)cc1 | -54.8% (active)

Row | Structure (SMILES) | growth
21 | COc1ccc2nc(-c3ccc(Cl)cc3)cc(-c3nnc(SC/C(=N\O)c4ccccc4)n3-c3ccccc3)c2c1 | 88.6%
22 | Cc1cc(CSc2ccccc2C(=O)N2CC=C(c3ccccc3)CC2)on1 | 87.3%
23 | CCOC(=O)c1cc(C(=O)c2cc(OC)c(OC)c(OC)c2)n2nc(C)ccc12 | 64.9%
24 | O=C(O)c1ccc(-n2cc(CNc3ccc(Cl)cc3)c(-c3ccccc3)n2)cc1 | 103%
25 | CNC(=O)c1cc(Oc2ccc3c(c2)sc2nc(-c4ccc(N)cc4)cn23)ccn1 | 64.2%
26 | Nc1ccc(CC[C@H]2CCC/C=C/[C@@H]3C[C@H](O)C[C@H]3[C@H](O)/C=C/C(=O)O2)cc1 | 11.4%
27 | CNC(=O)c1cn(C2CC2)c2cc(N3CCN(C(=O)c4cc(OC)c(OC)c(OC)c4)CC3)c(F)cc2c1=O | 96%
28 | CN1CCN(C2=Nc3ccccc3Oc3ccc(Cl)cc32)CC1 | 96.1%
29 | COc1ccc(Cc2cnc(N)nc2N)cc1OC | 100%
30 | COc1ccc(C(c2ccc(OCCN(C)C)cc2)c2cc3ccccc3c3ccccc23)cc1 (stereo not given) | 79.3%
31 | O=C(N/N=C/c1ccc(Cl)cc1)c1ccccc1Nc1cccc(C(F)(F)F)c1 | 96.9%
32 | CC(=O)O[C@@]12CO[C@@H]1C[C@H](O)[C@@]1(C)C(=O)[C@H](O)C3=C(C)[C@@H](OC(=O)[C@H](O)[C@@H](NC(=O)OC(C)(C)C)c4ccccc4)C[C@@](O)([C@@H](OC(=O)c4ccccc4)C12)C3(C)C (stereo not given in full) | 40.1%
33 | CS(=O)(=O)c1nccc(-c2c(-c3cccc(OCCc4ccccc4)c3)nc3sccn23)n1 | 103%
34 | C(=N\Nc1ncnc2sc3c(c12)CCNC3)/c1cccc2ccccc12 | 89.8%
35 | CNS(=O)(=O)Oc1ccc(-c2sc3cc(OS(=O)(=O)NC)ccc3c2C(=O)c2ccc(OCCN3CCCCC3)cc2)cc1 | 88.3%
36 | CCCCC/C=C/C/C=C/CCCCCCCC1=NC(C)(C)CN1C(C)C | 62.9%
37 | C#C[C@]1(O)CCC2C3CCc4cc(OC5CCCC5)ccc4C3CC[C@@]21C (stereo not given in full) | 63.2%
38 | O=C(N/N=C/c1c(Cl)cccc1Cl)c1ccccc1Nc1cccc(C(F)(F)F)c1 | 105%
39 | COc1cccc(-c2nc3sccn3c2-c2cccc(S(C)(=O)=O)c2)c1 | 96.3%
40 | CC(=O)Nc1ccc(S(=O)(=O)c2ccnc3cc(Cl)ccc23)cc1 | 100%
